Bioassay records from PubChem BioAssay.
Many of the other results were omitted from the sample, so hits are more common in it than they were.
Menin-MLL FL inh – displaces fluorescein MLL peptide from human menin | Fluorescence polarization, fluorescein-MLL peptide displacement from menin | FP activity change, % at 61.4 µM | 290,000 tested, under 10 active | AID 1766; active means well fitted curve in the direction sought with a large enough effect in the polarisation, not every such curve was filed as active; inconclusive means small, poorly fitted or top-dose-only effect, or effect the other way, or a change in a side signal; inactive means no such curve, though single readings can be large or run the other way; the % refers to the polarisation; further: % of control where 0% means no effect
GLA spleen mod – alpha-galactosidase A (human) modulation; P06280; human spleen homogenate, 4MU-alpha-Gal fluorescence, 40 min; Potency, µM (top dose mostly 80 µM), without a hit: at the top dose activity change, negative = inhibition, hits mostly inhibitors; 240,000 tested, 0.008% active;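 further: potency means the concentration at half of the fitted maximal effect; 0% = enzyme with vehicle and -100% = no enzyme basal signal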
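Human spleen homogenate (1 ug) was the enzyme source, with 4-methylumbelliferyl-alpha-D-galactopyranoside (1 mM final) in pH 5.0 citrate buffer with 0.01% Tween-20. Compounds were titrated; after 40 min at 37C, NaOH/glycine stop, 4-MU fluorescence read; AC50 from Hill fits.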
GLA inh pH 4.5 – blocks human alpha-galactosidase A at pH 4.5; purified enzyme, 4-MU-alpha-Gal fluorescence, pH 4.5; activity change, negative = inhibition, % at 105 µM; 230,000 tested, under 10 active; AID 1467;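 further: 0% = full activity with enzyme and -100% = basal without enzyme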
a7 integrin act – integrin-mediated muscular dystrophy alleviation activation; alpha7betagal myoblasts, beta-gal FDG fluorescence, 48 h; Potency, µM (highest dose often 38.3 µM), for the others: at the highest dose activation, actives largely listed as activators; 350,000 tested, 0.064% active; AID 624291;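 further: potency means the concentration at half of the fitted maximal effect; 100% = response of the positive control SU9516; nearly all actives have a fitted effect of over 60% in size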
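Alpha7betagal+/- myoblasts (passage 13) were plated 16-24 hr, then exposed to compounds (1:260 dilution of DMSO stock) for 48 hours at 37C. After MPER lysis, β-galactosidase reporter activity was read as FDG fluorescence (ex 480/em 540) after 30 minutes.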
Menin MLL FP TR – inhibitors of human menin-MLL interaction, mutant MLL peptide. Potency, µM (top dose mostly 61.6 µM), for the others: at the highest dose FP activity change, negative = inhibition, hits mostly inhibitors. AID 1768. 270,000 tested, 0.23% active. Menin + Texas Red MLL mutant peptide, fluorescence polarization. O00255; active means well fitted inhibition curve with a large enough effect in the polarisation, with a control signal flat, not every such curve was filed as active; inconclusive means small, poorly fitted or top-dose-only effect, or effect the other way, or a change in a side signal; inactive means no such curve, though single readings can be large or run the other way; the % refers to the polarisation; further: potency means the concentration at half of the fitted maximal effect; % of control where 0% means no effect
Target sequence (O00255 whole entry, looked up): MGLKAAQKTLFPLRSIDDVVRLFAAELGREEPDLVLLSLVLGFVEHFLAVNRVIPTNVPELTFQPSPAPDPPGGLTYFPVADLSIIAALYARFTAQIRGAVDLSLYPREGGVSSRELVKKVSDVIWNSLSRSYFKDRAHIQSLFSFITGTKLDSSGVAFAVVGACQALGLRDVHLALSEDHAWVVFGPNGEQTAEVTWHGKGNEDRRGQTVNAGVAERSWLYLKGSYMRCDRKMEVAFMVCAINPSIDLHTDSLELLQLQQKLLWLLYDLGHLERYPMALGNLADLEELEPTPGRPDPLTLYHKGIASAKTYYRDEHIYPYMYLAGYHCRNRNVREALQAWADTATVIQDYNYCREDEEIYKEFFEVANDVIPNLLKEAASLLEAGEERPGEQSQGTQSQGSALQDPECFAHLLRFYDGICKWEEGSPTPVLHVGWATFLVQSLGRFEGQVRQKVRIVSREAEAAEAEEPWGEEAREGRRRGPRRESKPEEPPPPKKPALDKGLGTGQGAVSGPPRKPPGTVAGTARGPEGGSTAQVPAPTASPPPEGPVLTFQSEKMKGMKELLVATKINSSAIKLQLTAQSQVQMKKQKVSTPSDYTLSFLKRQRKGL
CXXC DNA block – MLL CXXC-DNA interaction inhibition; Potency, µM (top dose mostly 115 µM), without a hit: at the top dose activity change, negative = inhibition, hits mostly inhibitors; 290,000 tested, 0.037% active; MLL-CXXC / FITC-HOXA9 DNA fluorescence polarization; Q03164; active means well fitted inhibition curve with a large enough effect in the polarisation, with a control signal flat, not every such curve was filed as active; inconclusive means small, poorly fitted or top-dose-only effect, or effect the other way, or a change in a side signal; inactive means no such curve, though single readings can be large or run the other way; the % refers to the polarisation; further: potency means the concentration at half of the fitted maximal effect
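Purified MLL-CXXC (added from a 7 uM solution) was preincubated 5 min at ambient with pinned compounds in 50 mM Tris-HCl pH 7.5, 50 mM NaCl, 1 mM DTT, 0.05% BSA. Fluorescein-labeled HOX-A9 DNA (50 nM solution) followed, 30 min, then polarization read.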
Active calls of the source: *; ? = inconclusive; / = no result given; [ ] = another dose, or the depositor's remark. Unless noted, the call rests on the fitted dose curve; in most records, active means well fitted curve in the direction sought with a large enough effect; inconclusive means small, poorly fitted or top-dose-only effect, or another doubt; inactive means no such curve, though single readings can be large; an effect the other way counts as inactive or inconclusive.

SMILES	Menin-MLL FL inh	GLA spleen mod	GLA inh pH 4.5	a7 integrin act	Menin MLL FP TR	CXXC DNA block
COc1ccccc1-c1csc(NC(=O)c2cc(-c3cccs3)nc3ccccc23)n1	7	0%	0	?	8.9µM*	11%
O=C(Nc1ccc(Cl)cc1N1CCOCC1)C1CCCO1 (stereo unspecified)	-3	/	/	9%	0%	-3%
O=c1c(-c2ccccc2)nc2cnc(Oc3cccc(Cl)c3)nc2n1C[C@H]1CCCO1	-1	-6%	/	/	-9%	/
CC(NC(=O)c1cn(C)c2ccc(S(=O)(=O)N3CCCC3)cc2c1=O)c1ccccc1 (stereo unspecified)	/	/	/	2.8µM*	/	53%
CCCNC(=O)Cn1c(=O)/c(=C\c2ccc(-c3ccc([N+](=O)[O-])cc3)o2)s/c1=C\C(=O)C(C)(C)C	?	-6%	-5	-104%	18µM*	1%
COc1ccc(-c2cc(COc3ccccc3)on2)cc1	-3	1%	-11	10µM*	30%	2%
O=S(=O)(NCC(c1ccco1)N1CCOCC1)c1ccc(Cl)cc1 (stereo unspecified)	14	-1%	3	14µM*	10%	3%
O=C(Cn1c(=O)oc2cc(S(=O)(=O)N3CCCC3)ccc21)NC1CCCc2ccccc21 (stereo unspecified)	7	6%	2	-32%	32µM*	23%
COC(=O)NC(c1ccco1)C(C(C)=O)C(=O)OC (stereo unspecified)	11[11.7 µM]	-1%[17.5 µM]	/	/	1%[11.7 µM]	/
Cc1c(C)c2c(c(C)c1OC(=O)CCC(=O)O)CC[C@@](C)(CCC[C@H](C)CCC[C@H](C)CCCC(C)C)O2	-5	/	/	/	30%	-10%
Cc1ccc(OCC(=O)N2CCN(S(=O)(=O)c3ccc4c(c3)OCCO4)CC2)c(C)c1	/	/	/	2µM*	/	/
Cc1ccc(O)c(Nc2nc(-c3ccccc3)nc3ccccc23)c1	-2	/	/	3%	?	16%
O=C(CNS(=O)(=O)c1ccc(Br)s1)N1CCCC1	3	-13%	-8	2%	-1%	1%
C=C1Cc2c(Cl)cc3[nH]c4c5c3c2[C@@]2(O)[C@@H]1C[C@@H]2C(C)(C)O[C@H]5[C@@H]1CC[C@@]2(O)[C@@]35O[C@@H]3[C@@H](O)[C@@H](C(=O)O)O[C@H]5CC[C@]2(C)[C@@]41C	/	2%	/	/	/	/
COc1cc(/C=C/CN2CCN(Cc3ccc(C)o3)C(CCO)C2)ccc1O (stereo unspecified)	-1	4%	-2	14µM*	0%	-4%
COCCSc1ccccc1C(=O)Nc1cc(C)cc(C)c1	-4	-4%	5	4.5µM*	5%	-4%
CN(Cc1ccco1)c1ccnc(-c2ccccc2C(F)(F)F)n1	1	-12%	/	/	-25%	/
O=C1OC2(c3cc(I)c(O)c(I)c3Oc3c2cc(I)c(O)c3I)c2c(Cl)c(Cl)c(Cl)c(Cl)c21	?	8%	/	/	?	/
Cc1ccc(C2=NN(C(=O)c3cccs3)C(c3ccccc3O)C2)cc1 (stereo unspecified)	0	-2%	23	-41%	?	-9%
CCCCNC(=O)CSc1nnc(Cc2ccc(Cl)c(Cl)c2)c(=O)[nH]1	3	/	/	1.4µM*	4%	-11%
COc1cc(/C=C(\C#N)C(N)=O)ccc1OCc1c(C)no[n+]1[O-]	2	-7%	-3	-27%	/	?
O=C(Nc1ccc(Cl)cc1N1CCOCC1)C1CCCCC1	-4	/	/	7.1µM*	-11%	?
CCOc1ccccc1-n1nnnc1SCC(=O)Nc1cc2oc3ccccc3c2cc1OC	6	5%	-5	-3%	10µM*	33%
CCOC(=O)c1sc(=N)n(-c2ccc(OC)cc2)c1C	4	10%	-3	2µM*	28%	-1%
CC1(C)CC(Nc2ccc(Nc3ccccc3)cc2)CC(C)(C)N1	2	4%	-4	-61%	20µM*	-3%
SMILES	Menin-MLL FL inh	GLA spleen mod	GLA inh pH 4.5	a7 integrin act	Menin MLL FP TR	CXXC DNA block
CCN(CC)C(=O)Nc1ccc(OC[C@H](O)CNC(C)(C)C)c(C(C)=O)c1	4	/	/	/	7%	-6%
Cc1cccc(NC(=S)NC(=O)c2cc(-c3ccccc3)nc3ccccc23)c1	-1	-6%	-4	5%	35µM*	-1%
CC(=O)O[C@@H]1CC2C(C)(C)C(=O)C=C[C@]2(C)C2CC[C@]3(C)C(=CC[C@H]3C3CO[C@@H](C(C)(C)O)[C@H](O)C3)[C@@]21C (stereo partly specified)	13	9%	-10	/	-9%	/
NS(=O)(=O)c1ccc(NC(=O)c2cc(-c3ccccc3O)n[nH]2)cc1	-1	/	/	10µM*	?	?
O=C(Cn1cnc2sc(-c3ccccc3)cc2c1=O)NCc1ccco1	11	0%	0	0%	25µM*	6%
CNc1ncnc2sc(-c3ccccc3)cc12	-2	-13%	-10	20%	?	-5%
COc1cccc(Nc2nc(-c3cccc(N4C(=O)c5ccccc5C4=O)c3)cs2)c1	2	-15%	6	-3%	14µM*	33%
COc1ccc(C(=O)O/N=C(\N)c2cccc(C)c2)cc1OC	-2	/	/	10µM*	1%	12%
CC1OC2(C)OC(=N)C1(C#N)C(C#N)(C#N)C2c1ccccc1 (stereo unspecified)	3	6%	5	0%	-2%	-7%
O=C1C2=CC[C@H]3C(=O)N(Cc4ccc5c(c4)OCO5)C(=O)[C@@H]3[C@@H]2[C@H](O)[C@@H]2O[C@H]12	-4[11.7 µM]	-4%[17.5 µM]	/	/	-1%[11.7 µM]	/
CCN(CC)C(=O)c1sc2nc(-c3cccs3)cc(-c3ccc(Cl)cc3)c2c1N	14	2%	-12	28%	?	?
CN(C)CCNc1ncnc2sc(-c3ccccc3)cc12	-1	/	/	10µM*	-20%	-3%
C[C@H]1Cc2c(-c3ccccc3)nc3c(c2CO1)CN(C(=O)NCCc1c[nH]c2ccccc12)CC3	7[11.7 µM]	0%[17.5 µM]	2	/	-19%[11.7 µM]	/
CC(=O)c1c(-c2ccccc2)[nH]c2ccccc12	4	/	/	-15%	-30%	4%
COc1ccc2c(c1)C(NC(=O)C(F)(F)F)CC2=O (stereo unspecified)	4	4%	5	8%	2%	6%
CCc1nnc(NC(=O)c2ccc(S(=O)(=O)NCC(C)C)cc2)s1	3	10%	2	13µM*	32%	5%
COc1cc2c3nnc(-c4ccccc4)c-3cn(Cc3ccccc3F)c2cc1OC	?	-4%	6	-31%	13µM*	6%
Clc1cc(Cl)c(OCC#CI)cc1Cl	0	/	/	/	3%	11%
O=C(c1cccs1)N1N=C(c2ccccc2)CC1c1ccccc1O (stereo unspecified)	8	10%	-7	10%	18µM*	13%
